Measured values: PubChem BioAssay AID493085 (Broad Institute, 2011)
Out of some 2,400 compounds screened, about 360 (15%) were called active. Roughly 5% stayed inconclusive and do not appear here.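 How the source made its calls: active means falling-signal curve with half-maximal concentration at or below ten times the top tested dose; inconclusive means flat fit at 30 to 70% inhibition, or poor fit; inactive means signal rise, flat within 30%, or potency beyond limit.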 A selection follows. Measured potencies and affinities stand elsewhere.

Experiment: dox-induced RFP signal loss in R4-3T3 cells – cell-based, NIH3T3 R4, HSE-GFP and Tet-On RFP, cherry-pick, set 3, dose response (AID 493085);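 further: cells heat shocked 2 h at 42 °C with doxycycline to induce reporters; 0% = neutral control wells and -100% = didemnin B control at 400 nM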
Details: NIH3T3 R4 HSE-GFP/Tet-RFP reporter, fluorescence, 48 h; series mostly up to 19.5 µM; activity change, negative = inhibition: at the top concentration

Activity change, negative = inhibition, inactive:
CSc1ccccc1NC(=O)C1=CC(c2ccc(C)cc2)=NS(=O)(=O)N1C -10.2%, CCOc1ccc(NC(=S)Nc2ccc(OC(F)(F)F)cc2)cc1 -9.64%, Cc1[nH]c(=O)c(C#N)cc1-c1csc(-c2ccccc2)n1 0.405%, COC(=O)CCC(=O)NNC(=O)c1cccc(Br)c1 6.48%, COc1ccccc1CCC(=O)OCC(=O)Nc1cccc(S(=O)(=O)N2CCOCC2)c1 -6.16%, CCOC(=O)C1=C(C)N(CCC(=O)O)C(=O)NC1c1ccccc1Cl (stereo not given) -13.5%, COc1ccc(/C=C(\C#N)C(=O)Nc2cc(C)c(Cl)cc2OC)cc1O -14.6%, CSc1nccn1C(=O)c1ccccc1[N+](=O)[O-] -2.94%, Cc1ccc(-n2cc(C(=O)c3ccccc3O)cn2)cc1 -6.36%, O=C(CSc1nc2ccccc2s1)N/N=C/c1ccccc1C(=O)O -11.6%, CC(C)c1ccccc1-n1c(-c2cccnc2)n[nH]c1=S -4.65%, COc1ccccc1NC(=O)Cn1c(=O)c(N(C)C)c(N)n(C)c1=O 5.09%, COCCn1c(=O)[nH]c2cc(C(=O)NC3CCCCCC3)ccc2c1=O -0.369%, COc1cccc(NC(=O)CCSc2nnc3scc(-c4ccccc4)n23)c1 -3.84%, CCCC(NC(=O)COc1cc2c(c3oc(=O)cc(C)c13)CCC(C)(C)O2)C(=O)O (stereo not given) -3.98%, CC(C(=O)NC1CC(C)(C)NC(C)(C)C1)c1ccc([N+](=O)[O-])cc1 (stereo not given) 1.55%, CC(=O)c1cccc(NC(=O)CN2C(=O)c3ccccc3C2=O)c1 -1.97%, CCOc1ccc(/C=N/NC(=O)c2ccc(Cn3cc([N+](=O)[O-])cn3)o2)cc1 4.4%, NC(=S)N/N=C1\CC(n2nnnc2-c2ccccc2Cl)C2COC1O2 (stereo not given) -8.92%, COc1ccc(/C=N/Nc2nc(C)cc(=O)[nH]2)cc1OC 13.2%, COc1ccc(-c2nc(CNS(=O)(=O)c3ccc(OC)c(OC)c3)cs2)cc1 -23.9%, Cc1cccc(N2CCN(Cc3nc(-c4ccccc4Cl)oc3C)CC2)n1 1.41%, O=C(N/N=C/c1ccccn1)c1ccc([N+](=O)[O-])cc1 -7.84%, Oc1ccc(Br)cc1/C=N/Nc1ccccn1 25.6%, CCOC(=O)C[n+]1c(C)csc1C -3.68%, CCOc1ccc(NC(=O)C(C)NS(=O)(=O)c2ccc(NC(C)=O)cc2)cc1 (stereo not given) 5.38%, Cc1ccc(Cn2c(Sc3ncccn3)nc3c2c(=O)[nH]c(=O)n3C)cc1 -12.6%, Cc1nccn1Cc1cccc2ccccc12 -10.7%, CC(=O)NCCNC(=O)c1ccc(CSc2nc3ccccc3s2)cc1 5.39%, Cc1cc(=O)[nH]c2c1c(=O)[nH]n2C1CC(C)N(C)CC1C (stereo not given) -6.94%, C=CCOCCN(CCOCC=C)C1=NS(=O)(=O)c2ccccc21 3.73%, Cc1cc(OCC(=O)NCCc2ccc(S(N)(=O)=O)cc2)c2c(C)cc(=O)oc2c1 -1.48%, NS(=O)(=O)c1ccc(CCNCC#Cc2ccccc2)cc1 -3.99%, CCn1cc(C(=O)NCCCN2CC(C)CC(C)C2)c(=O)c2cc(S(=O)(=O)N(C)C)ccc21 (stereo not given) -8.74%, O=C(N1CCOCC1)C12CCC3CC(CC(C3)C1)C2 0.372%, CCCS(=O)(=O)c1cnc(C2COc3ccccc3O2)nc1N (stereo not given) -5.24%, C=CCn1c(C)nnc1SCC(=O)Nc1nc(C)c(C(=O)N(C)C)s1 -8.13%, O=C1CC(N2CCCCC2)C(=O)N1c1ccccc1 (stereo not given) 5.59%, Cc1ccc(-n2nc3c(=O)n(CCCC(=O)N4CCC(C(N)=O)CC4)nc(C)c3c2C)cc1 -0.762%, O=S(=O)(Nc1ccc2c(c1)OCCO2)c1cccs1 0.199%, CC1C(=O)C(C)C(c2ccco2)NC1c1ccco1 (stereo not given) -12.8%, Nc1nc2n(c1C(=O)c1ccccc1)CCC2 -5.46%, COc1ccc(N2CCN(CC(O)COCCOc3ccc(Br)cc3)CC2)cc1 (stereo not given) -12.8%, CC(C)(C)c1ccc(-c2nnc3sc(-c4ccccn4)nn23)cc1 -7.98%, Cn1c(C(=O)O)c(CC(=O)Nc2ccc3c(c2)OCCO3)c2ccccc21 -2.93%, CCCS(=O)(=O)N1CCCC(C(=O)N2CCC(Cc3ccccc3)CC2)C1 (stereo not given) -4.5%, CC(=O)Nc1ccc(-c2nnn(CC(=O)Nc3ccc4c(c3)OCO4)n2)cc1Cl -4.62%, O=C1Cc2ccccc2C(=O)N1c1cccc(Cl)c1 -1.22%, CC(C)CNC(=O)C1CCN(Cc2ccc(OCc3ccccc3)cc2)CC1 7.96%, COc1cc(NC(=O)c2cc3cccc(OC)c3o2)cc(C(=O)Nc2cccc(C(F)(F)F)c2)c1 4.58%, CN(CC(=O)Nc1cccc(F)c1)CC(=O)Nc1cccc(S(N)(=O)=O)c1 14.2%, COc1ccc(S(=O)(=O)Nc2ccccc2C(=O)N2CCOCC2)cc1Cl -1.01%, COc1ccc(CN(C)C(=O)c2cc(S(=O)(=O)N3CCOCC3)ccc2N2CCCC2)cc1 1.5%, Cc1noc(NS(=O)(=O)c2ccc(N3Cc4ccccc4C3=O)cc2)c1C -1.64%, CCCCN1C=CC(=C2C(=O)c3ccccc3C2=O)C=C1 -3.88%, Fc1ccccc1NC(=S)Nc1ccc(CN2CCOCC2)cc1 -7.41%, COC(=O)C1CCN(C(=O)c2sc3nc(-c4ccccc4)cn3c2C)CC1 -12.9%, CCOC(=O)c1sc2nc3c(cc2c1N)COC(C(C)C)C3 (stereo not given) 3.31%, CCCn1c(SCC(=O)c2c(C)[nH]c(C)c2C(=O)OCC)nc2ccccc21 -4.22%, CCOC(=O)c1n[nH]c(=O)c2ccccc12 -8.51%, Cc1cccc(Nc2nc(-c3ccc4c(c3)OCCO4)cs2)c1 6.28%, COc1cccc(-n2nnc3c(=O)n(Cc4ccccc4Cl)cnc32)c1 -9.31%, Nc1nc(Cl)nc(N(c2ccccc2)c2ccccc2)n1 3.98%, CCOC(=O)Cn1c(CCC(=O)O)ccc1-c1ccc(F)cc1 4.16%, COc1ccc(S(=O)(=O)/C(C#N)=C/Nc2cccc(OC)c2)cc1 -6.14%, O=S(=O)(Nc1ccncc1)c1ccc(Cl)cc1 -4.03%, NC(=O)c1nsc(C(=O)N(c2cccc(F)c2)C(C(=O)NC2CCCC2)c2ccco2)c1N (stereo not given) -7.03%, COc1ccc(C(=O)N2CCN=C2SCc2cccnc2)cc1OC -4.35%, CCN(C(=O)c1ccc2c(SCC(=O)O)c3c(nc2c1)CCC3)c1cc(Cl)ccc1OC -2.82%, CC(/C=N\NC(=O)c1cc(C)oc1C)=C\c1ccccc1 -1.55%
